Screens (PubChem BioAssay)
PLK1 PBD block: qHTS for Inhibitors of PLK1-PDB (polo-like kinase 1 - polo-box domain): Primary Screen | Potency, µM, actives largely listed as inhibitors | Serine/threonine-protein kinase PLK1 (Homo sapiens), P53350 | Plk1 PBD binding of FITC phosphopeptide, fluorescence polarization | actives 2.8% (n = 360,000); further: series mostly up to about 57 µM; nearly all actives have a fitted effect of over 65% in size
USP2a inh: qHTS Assay for Inhibitors of Ubiquitin-specific Protease USP2a Using CHOP2 as the Reporter | Ubiquitin carboxyl-terminal hydrolase 2 (Homo sapiens), O75604 | USP2 core, Ub-CHOP2 coupled fluorogenic reporter, 485/531 | Potency, µM (series often up to 38.3 µM), actives largely listed as inhibitors | actives 0.01% (n = 330,000) | AID 463254, 2010
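USP2 core (10nM final) preincubated 30min RT with compound in 20mM Tris-HCl pH 8.0, 2mM CaCl2, 2mM beta-mercaptoethanol, 0.05% CHAPS; 25nM Ub-CHOP2 plus 25nM reporter substrate added, fluorescence (Ex485/Em531) read after 60min.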
USP1 inh: Inhibitors of USP1/UAF1: Primary Screen; Potency, µM (top dose mostly 57.1 µM), hits mostly inhibitors; Ubiquitin carboxyl-terminal hydrolase 1 (Homo sapiens), O94782; AID 743255, 2014; actives 0.23% (n = 390,000); recombinant USP1/UAF1, Ub-Rhodamine cleavage fluorescence; further: nearly all actives have a fitted effect of over 60% in size
Target sequence (O94782 whole entry, looked up): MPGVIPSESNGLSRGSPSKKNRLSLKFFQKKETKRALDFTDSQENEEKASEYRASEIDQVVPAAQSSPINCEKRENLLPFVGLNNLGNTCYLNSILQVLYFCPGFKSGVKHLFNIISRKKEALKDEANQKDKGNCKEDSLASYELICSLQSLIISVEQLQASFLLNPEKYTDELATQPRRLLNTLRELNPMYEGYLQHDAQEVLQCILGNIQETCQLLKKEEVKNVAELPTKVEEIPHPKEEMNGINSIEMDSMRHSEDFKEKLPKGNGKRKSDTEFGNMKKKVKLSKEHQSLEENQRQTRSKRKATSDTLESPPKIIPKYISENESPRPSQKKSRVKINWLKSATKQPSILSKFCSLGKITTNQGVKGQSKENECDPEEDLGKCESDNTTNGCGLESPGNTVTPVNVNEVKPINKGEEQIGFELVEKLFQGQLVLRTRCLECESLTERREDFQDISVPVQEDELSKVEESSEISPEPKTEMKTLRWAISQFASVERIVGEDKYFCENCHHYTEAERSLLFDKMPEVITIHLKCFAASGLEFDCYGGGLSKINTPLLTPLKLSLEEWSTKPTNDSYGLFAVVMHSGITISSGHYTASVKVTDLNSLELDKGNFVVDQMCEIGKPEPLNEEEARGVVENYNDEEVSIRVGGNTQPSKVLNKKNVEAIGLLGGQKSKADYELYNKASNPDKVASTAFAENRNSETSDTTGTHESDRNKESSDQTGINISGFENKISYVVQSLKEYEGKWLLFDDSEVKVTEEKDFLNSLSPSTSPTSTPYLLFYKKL
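In this screen, compounds sit with the deubiquitinase complex (1nM) for 15 min at room temperature before Ub-Rho is added at 150nM final. Fluorescence rise is then followed for 6 reads every 60 seconds.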
Coupling enz: qHTS Assay for Inhibitors of Fructose-1,6-bisphosphate Aldolase from Giardia Lamblia: Coupling assay counterscreen; activity change, negative = inhibition, % at 58.2 µM, hits read low; AID 2472, 2010; actives 0.67% (n = 290,000); coupling enzyme system counterscreen, AmpLite Red fluorescence; in the data active means activity change below about -30%
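Final compound at 57.5 uM, incubated 10 min at RT with coupling enzyme reagent (glyceraldehyde-3-phosphate), then 20 min with substrate and AmpLite Red detection. Fluorescence read at 525/598 nm; tests interference with the coupling assay, not aldolase inhibition.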
GALK inh: qHTS Assay for Inhibitors of Human Galactokinase (GALK). AID 1868, 2009. Purified GALK, Kinase-Glo residual ATP luminescence. Potency, µM (highest dose often 57.5 µM), actives largely listed as inhibitors. actives 0.007% (n = 270,000). P51570
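GALK at 5 nM final was combined with compound, 35 uM ATP and 100 uM galactose in HEPES pH8.0 with MgCl2 and DTT. The reaction ran one hour at room temperature before luminescent ATP detection.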
VDR inh: Inhibitors of the vitamin D receptor (VDR): qHTS | VDR-SRC2-3 peptide fluorescence polarization, 2 h | actives 0.93% (n = 400,000) | Potency, µM, usual class: inhibitors | Vitamin D3 receptor (Homo sapiens), P11473
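After 23 nl compound addition and a short centrifugation, plates sat for 2 hours at ambient temperature; polarization of fluorescence then indicated loss of VDR binding to peptide SRC2-3.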
Each line names hits and unclear results; the compound was inactive in the other large screens. A selection: hits, their analogues and other compounds. The true share with any hit is near 3.2%. Unless noted, the call rests on the fitted dose curve; in most records, active means well fitted curve in the direction sought with a large enough effect; inconclusive means small, poorly fitted or top-dose-only effect, or another doubt; inactive means no such curve, though single readings can be large; an effect the other way counts as inactive or inconclusive.

Cn1c(=O)c([N+](=O)[O-])c(-n2ccnc2)c2ccccc21	VDR inh 20µM
CCn1nc(NC(=O)c2ccncc2)c2cc3cc(C)ccc3nc21	PLK1 PBD block 3.77µM
NC(=O)N/N=C/c1c(F)c(F)c(F)c(F)c1F	PLK1 PBD block 21µM, VDR inh 25µM
Cc1cnc(C(=O)Nc2ccc(C)c(S(=O)(=O)N(C)C)c2)cn1	PLK1 PBD block 24µM, VDR inh inconclusive
COc1cccc(N2CCN(C(=O)c3cn(Cc4ccccc4)nc3-c3cccnc3)CC2)c1	none (no result: Coupling enz, GALK inh)
Cc1ccc(S(=O)(=O)Cc2ccc(C(=O)N3CCN(Cc4ccccc4)CC3)o2)cc1	none (no result: PLK1 PBD block, USP1 inh, VDR inh)
Cc1cccc(-c2nnc(SCC#N)n2C)c1	PLK1 PBD block 26.7µM
COc1cc(CN(C(=O)c2ccc(OC(C)C)cc2)C2CCS(=O)(=O)C2)cc(OC)c1OC (stereo unspecified)	none (no result: PLK1 PBD block, USP2a inh, Coupling enz, GALK inh)
O=C(COC(=O)C1=COCCO1)NC(=O)c1ccc(OC(F)F)cc1	none
CCc1ccc(C2c3[nH]c4ccccc4c3CCN2C(=O)c2ccc(=O)n(C)n2)cc1 (stereo unspecified)	none
O=C(Nc1ccccc1)NC1(C(=O)NCCCN2CCOCC2)CCCCC1	none
O=c1[nH]c(Nc2ccc(F)cc2)cc2ccccc12	USP1 inh 13µM, Coupling enz -34
COc1ccc(Br)cc1CNC(=O)CN1C(=O)CCCc2ccccc21	none (no result: PLK1 PBD block, USP2a inh, Coupling enz, GALK inh)
COc1ccc(C(=O)NCCn2cc(SCC(=O)NCC3CCCO3)c3ccccc32)cc1 (stereo unspecified)	none
Cc1cc(C)c(S(=O)(=O)Nc2ccncc2)cc1C	none
CN(C)CCCN1C(=O)c2cccc3c(Br)ccc(c23)C1=O	PLK1 PBD block inconclusive
CCOC(=O)c1c(C)n(C)c2ccc(OC)c(NC(=O)c3cccs3)c12	PLK1 PBD block 29.9µM
CC1CCN(CCCn2c(=S)[nH]c3c(sc4ccccc43)c2=O)CC1	none
Cc1ccc(-n2nc3ccc(NC(=O)c4cccc([N+](=O)[O-])c4C)cc3n2)cc1	USP1 inh inconclusive
CCc1ccc(C(=O)CSc2ncn[nH]2)cc1	PLK1 PBD block inconclusive, VDR inh inconclusive
COc1ccc(F)cc1S(=O)(=O)N1CCCN(S(=O)(=O)c2cc(F)ccc2OC)CC1	PLK1 PBD block 26.7µM
COc1ccc(C(=O)O)cc1N1C(=O)Nc2ccccc2N1O	none
Cc1ccc(S(=O)(=O)C(C#N)c2nc3ccccc3nc2N2CC(C)OC(C)C2)cc1C (stereo unspecified)	PLK1 PBD block 38µM
CCN(CC)C(=O)[C@H]1C[C@H](CC(=O)NC(C)(C)C)C(=O)N2CCc3c([nH]c4cc(-c5ccco5)ccc34)[C@]12C	USP1 inh inconclusive (no result: Coupling enz, GALK inh)
Cc1ccc(CN(C(=O)c2ccc(Cl)c([N+](=O)[O-])c2)C2CCS(=O)(=O)C2)o1 (stereo unspecified)	PLK1 PBD block 24µM
Cc1ccc(C(=O)Nc2nc(-c3cccnc3)cs2)o1	PLK1 PBD block inconclusive
CCCC(=O)N1CCN(c2ccc(NC(=O)c3cc4ccccc4o3)cc2Cl)CC1	Coupling enz -40
CCN(CC)C(=O)C[n+]1ccc(C(N)=O)cc1	PLK1 PBD block 27µM
COC(=O)c1c(NC(=O)/C=C/C(=O)O)sc(C)c1-c1ccc(C)cc1	VDR inh inconclusive
Clc1ccc(-c2nnnn2-c2ccc(Cl)cc2)cc1	none
Cc1cccc(N2CCN(C(=O)c3cc4c(=O)n(C)c5ccccc5c4s3)CC2)c1C	none (no result: PLK1 PBD block, USP2a inh, Coupling enz, GALK inh)
COc1ccc(S(=O)(=O)Nc2c(C(=O)O)[nH]c3ccc(OC)cc23)c(OC)c1	PLK1 PBD block 15µM
COc1ccc(NCc2cccn2-c2nnc(N3CCC(C)CC3)s2)c(OC)c1	none (no result: PLK1 PBD block, USP2a inh, Coupling enz, GALK inh)
